Mtb hypoxia rep: Mtb hypoxia fluorescent reporter inhibition. M. tuberculosis hypoxia-regulated fluorescent reporter, fluorescence. fluorescence inhibition, % (concentration not given with the values). 300,000 tested, 0.1% active. AID 1159583; in the data active = fluorescence inhibition mostly above about 23%, no sharp cut-off; inactive = mostly below about 17%
Y pestis TopoI: Y. pestis Topo-I inhibition via cleavage products; Y. pestis Topo-I cleavage product accumulation, plate reader; activity, % at 10 µM; 360,000 tested, 0.064% active; AID 504884; in the data active = activity above about 50%, passing the limit was not always enough
Vc quorum ag: quorum light induction in luxS cqsA deficient V. cholerae | V. cholerae BH1578 lux reporter, luminescence, 6 h | 350,000 tested, 0.16% active | activation, % at 18.7 µM; in the data active = activation mostly above about 9.7%, no sharp cut-off
Numbers without * were called inactive; i = inactive; / = not tested or not shown; + = active, no number. Only some compounds are listed: those with a hit (about 0.29% of all), similar ones and a draw of the others.

SMILES	Mtb hypoxia rep	Y pestis TopoI	Vc quorum ag
O=C(C1=CC(c2ccccc2)CC(OCCCCO)O1)N1CCOCC1 (configuration not stated)	7.8	/	/
C=CCSC1=Nc2cc(OC)c(OC)cc2C2=NC(=O)CN12	15.5	6.8	-0.5
Cc1ccc2c(c1)n([O-])c1c([n+]2=O)CCCC1	/	-5.5	i
CCc1nnc(NS(=O)(=O)c2ccc(NS(=O)(=O)c3ccccc3[N+](=O)[O-])cc2)s1	0.9	3.3	-1.2
CCOc1ccccc1CNC(c1ccccc1)c1ccccc1	19.2	52.4*	4.6
COC(=O)c1ccc(C2c3c(oc4ccc(F)cc4c3=O)C(=O)N2CCO)cc1 (configuration not stated)	/	-5.1	-0.3
CCOC(=O)Cn1c(S(=O)(=O)Cc2cccc(F)c2)nc(-c2ccccc2)c1-c1ccccc1	12.7	3.1	-0.6
CC(C)c1ccc(NC(=O)C2Cc3c(-c4ccc5c(c4)OCO5)ccnc3O2)cc1 (configuration not stated)	/	60.3*	i
Cc1ccc(S(=O)(=O)N2CCOCC2)s1	4.3	1.8	i
C(=C\c1nc(N2CCCC2)c2ccccc2n1)/c1ccccc1	45.4*	10.0	-0.2
CCN1C(=O)C2C(c3ccc(Cl)cc3)N3C(=O)CN(Cc4ccccc4)C(=O)[C@@]3(C)C2C1=O (some centres not stated)	-0.7	/	/
CC(C)(C)c1ccc(OCCn2nc(C(=O)O)c3ccccc3c2=O)cc1	-3.7	71.6*	-0.2
COc1ccc(N2CCN(C(=O)c3cc(S(=O)(=O)N4CCCCCC4)ccc3OC)CC2)cc1	-20.7	29.1	i
CN(C)c1ccc(C2CC(=O)NC3=C2C(=O)CC(C)(C)C3)cc1 (configuration not stated)	1.0	-9.7	4.8
CCCCCCN1C[C@H](n2cc(-c3ccc(F)cc3)nn2)[C@@H](O)C[C@@H]1c1ccc(OC)cc1	/	-3.3	-0.4
NC(=O)NOCc1ncc(C(F)(F)F)cc1Cl	4.4	5.6	i
CCCCCCN1C[C@@H](n2cc(-c3ccc(F)cc3)nn2)[C@H](O)C[C@@H]1c1ccc(OC)cc1	/	64.9*	-0.4
O=C(COc1ccccc1[N+](=O)[O-])NN=Cc1ccc(OC(=O)c2ccco2)cc1	14.6	/	/
O=C1c2ccccc2C(=O)N1N=Cc1ccc(Oc2ccc([N+](=O)[O-])cn2)cc1	9.9	/	/
CC(C)Cn1c(S(=O)(=O)O)nc2ccccc21	1.9	-7.5	i
COc1ccc(CN(C)C(=O)c2cc(S(=O)(=O)N3CCOCC3)ccc2N2CCCC2)cc1	1.3	34.3	-0.7
O=c1c([N+](=O)[O-])c(NCCN2CCCCCC2)c2ccccc2n1-c1ccccc1	-3.8	-4.8	-0.1
CCc1ccc(OCC(=O)NNC(=O)CSc2nnc(-c3ccc(C)cc3)n2C)cc1	1.3	-8.8	-0.3
O=C(O)C(=O)C(=Cc1ccccc1)c1ccc2ccccc2n1	5.8	/	/
COc1ccccc1C=NNC(=O)c1ccc(CN2C(=O)c3cccc4cccc2c34)cc1	-4.0	/	/
SMILES	Mtb hypoxia rep	Y pestis TopoI	Vc quorum ag
O=C(CCc1ccccc1)N1CCN(Cc2ccc(F)cc2Cl)CC1	20.8	40.8	i
CN(C)C(CNC(=O)c1ccc(-c2ccccc2)cc1)c1ccccc1 (configuration not stated)	2.9	7.7	-0.5
CC(C)(C)C(=O)OC[N+](C)(C)CCOC(=O)C(O)(c1ccccc1)C1CCCC1 (configuration not stated)	-0.1	-1.1	-0.2
Cc1nn(-c2ccccc2)c2sc(C(=O)OCc3nnc(-c4ccccc4)o3)cc12	/	5.4	22.2*
CC1CC(C)CN(C(=O)COC(=O)c2ccc[nH]c2=O)C1 (configuration not stated)	/	-6.5	25.0*
Cc1cc(NC(=O)CSc2nnc(-c3ccccc3F)n2N)no1	4.8	1.1	i
CC(=O)Nc1ccc(SCC(Cc2ccccc2)N2CCC(O)CCC2=O)cc1 (configuration not stated)	12.2	/	/
CC(=O)c1sc(NC(=O)CS(=O)(=O)c2ccccc2)nc1C	3.5	10.8	1.9
Cc1ccc(-c2nnc(SCC#CCOC(=O)c3ccco3)o2)cc1	/	-11.9	1.6
CC(C)n1nnnc1SCC(=O)Nc1ccc2c(c1)OCCO2	3.3	/	/
CCn1cc(C(=O)Nc2ccccc2)c(=O)c2ccc(C)nc21	0.2	/	/
CCC(C)NCCOc1ccccc1C (configuration not stated)	/	1.9	24.3*
COc1ccc(Cc2nnc(SCC(=O)N(C)CC(=O)Nc3ccc(C)cc3)o2)cc1	9.2	25.7	28.5*
CC1(C)CC(=O)C2=C(C1)NC(=O)CC2c1ccc(F)cc1 (configuration not stated)	/	13.4	30.2*
O=C(COC(=O)c1cc(Cl)nc(Cl)c1)NCCc1ccc(F)cc1	25.5*	3.5	i
COCCNC(=S)NN=C(C)c1ccc(Cl)c(Cl)c1Cl	16.8	/	/
CN[C@@H]1[C@H](O)[C@H](NC)[C@H]2O[C@@]3(O)C(=O)C[C@@H](C)O[C@H]3O[C@@H]2[C@H]1O	/	3.1	71.8*
O=c1oc2ccccc2nc1/C=C(\O)c1ccccc1	45.6*	2.9	1.1
Nc1nonc1-n1nnc(C(=O)N/N=C/c2cccc(Cl)c2)c1CN1CCCCCC1	/	16.9	-0.4
COc1ccc(C2CC(c3ccccc3)=NN2C(=O)COC(=O)c2cccc(S(=O)(=O)N3CCOCC3)c2)cc1 (configuration not stated)	15.2	60.4*	i
COc1ccc(C=NNC(=O)c2[nH]c3ccc(Br)cc3c2-c2ccccc2)c(C(=O)O)c1OC	-7.1	/	/
CC(OC(=O)c1cccc(-n2cnnn2)c1)C(=O)N(C)c1ccccc1 (configuration not stated)	0.9	7.1	5.3
CN(C)CCOc1ccc(-c2c(-c3ccccc3)sc3ccccc23)cc1	51.2*	-11.6	-0.6
N#Cc1ccc(NCC(=O)N2CCN(S(=O)(=O)c3ccccc3)CC2)cc1	42.6*	-3.5	2.1
CCOC(=O)c1cc2c(C)nn(-c3ccccc3)c2s1	/	4.3	0.6
SMILES	Mtb hypoxia rep	Y pestis TopoI	Vc quorum ag
O=C(CN1CCN(Cc2ccc(F)cc2Cl)C1=O)NCCc1ccccc1	6.2	10.2	-0.3
Cc1nnc(SCC(=O)NNC(=O)COc2ccc(Br)cc2)n1C	31.5*	2.6	i
Cc1nc(SCc2ccccc2F)c2oc3ccccc3c2n1	39.8*	22.3	-0.2
CN(C)S(=O)(=O)c1ccc(C(=O)OCC(=O)Nc2ccc3c(c2)OCO3)cc1	21.5*	2.5	i
O=C(CCCOc1ccccc1)Nc1ccc(S(=O)(=O)N2CCOCC2)cc1	17.3	-6.5	i
O=C(COC(=O)CCC1CCCC1)Nc1ccccc1Br	-5.9	24.2	-2.0
CCOC(=O)c1nn(-c2ccc(Cl)cc2)cc1O	1.8	-5.3	i
O=[N+]([O-])c1cccc(C=NNc2ccccn2)c1	-7.7	/	/
Oc1ccc(C=Nn2c(-c3ccccc3)n[nH]c2=S)cc1Br	1.4	/	/
Cc1cc(C)n(C(=O)C(C)n2nc([N+](=O)[O-])c(Br)c2C)n1 (configuration not stated)	7.7	3.3	i
CCCOc1ccc(/C(O)=C2/C(=O)C(=O)N(c3ccccn3)C2c2ccc(OC)cc2)cc1C (configuration not stated)	-2.0	55.8*	i
O=C(COc1ccc(C=NNC(=O)C(=O)N2CCCCCC2)cc1)Nc1ccccc1Cl	10.2	/	/
COc1cc2c(cc1OC)C1=NC(=O)CN1C(SCc1ccc(C)cc1)=N2	/	82.1*	0.7
COC(=O)Cc1[nH]n(-c2nc3ccccc3s2)c(=O)c1C(C)=O	2.4	-6.2	+
Cc1ccc(C(=O)NN=Cc2cccc(OC(=O)c3cccc(F)c3)c2)cn1	11.9	/	/
CC1CCN(c2nc(/C=C/c3ccccc3)nc3ccccc23)CC1	9.8	-1.5	-0.2
O=C(OCC#CCSc1nnc(-c2ccc([N+](=O)[O-])cc2)o1)c1cccs1	/	-2.3	i
CCOC(=O)N1CCN(c2nc(-c3ccc(Cl)cc3)cs2)CC1	-3.3	9.4	i
